Measurements taken from PubChem BioAssay AID1159580 (chemical genetic matrix, 2015).
In all, about 5,500 compounds went through this assay and about 2,000 (36%) were called active. Inconclusive results (about 18%) are left out. No stated cut-off is given here; in the data, active means normalized growth mostly below about 0.91 (no sharp cut-off); inconclusive means no clear call, values can overlap the other calls; inactive means mostly above about 0.92. The list shows a part of the results.

Assay: chemical genetic growth profiling, strain panel (AID 1159580);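 further: tested at 20 µM; growth read once vehicle control cultures reached saturation at 30 °C; 1 = growth at the plate median or of vehicle wells; lower values mean less growth of the strain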
Conditions: growth OD
[1] = S. cerevisiae deletion strains, locus YAL013W, strain DEP1, hits give low values
[2] = S. cerevisiae deletion strains, locus YBR229C, strain ROT2, hits give low values
[3] = S. cerevisiae deletion strains, locus YDL101C, strain DUN1, hits give low values
[4] = S. cerevisiae deletion strains, locus YDR150W, strain NUM1, hits give low values
[5] = S. cerevisiae deletion strains, locus YEL061C, strain CIN8, hits give low values
[6] = S. cerevisiae deletion strains, locus YGR078C, strain PAC10, hits give low values
[7] = S. cerevisiae deletion strains, locus YHR030C, strain SLT2, hits give low values
[8] = S. cerevisiae deletion strains, locus YHR087W, strain rtc3, hits give low values
[9] = S. cerevisiae deletion strains, locus YJR043C, strain POL32, hits give low values
[10] = S. cerevisiae deletion strains, locus YJR075W, strain HOC1, hits give low values
[11] = S. cerevisiae deletion strains, locus YLR039C, strain RIC1, hits give low values
[12] = S. cerevisiae deletion strains, locus YLR058C, strain SHM2 (second series), hits give low values
[13] = S. cerevisiae deletion strains, locus YLR085C, strain ARP6, hits give low values
[14] = S. cerevisiae deletion strains, locus YLR262C, strain YPT6, hits give low values
[15] = S. cerevisiae deletion strains, locus YML094W, strain GIM5, hits give low values
[16] = S. cerevisiae deletion strains, locus YMR219W, strain ESC1, hits give low values
[17] = S. cerevisiae deletion strains, locus YMR263W, strain SAP30, hits give low values
[18] = S. cerevisiae deletion strains, locus YNL153C, strain GIM3, hits give low values
[19] = S. cerevisiae deletion strains, locus YNL298W, strain CLA4 (second series), hits give low values
[20] = S. cerevisiae deletion strains, locus YNL322C, strain KRE1, hits give low values
[21] = S. cerevisiae deletion strains, locus YNR030W, strain Alg12, hits give low values
[22] = S. cerevisiae deletion strains, locus YPL055C, strain LGE1, hits give low values
[23] = S. cerevisiae deletion strains, locus YPL241C, strain CIN2, hits give low values
[24] = S. cerevisiae deletion strains, locus YPR135W, strain CTF4, hits give low values

Measured: normalized growth

O=[N+]([O-])c1cccnc1Oc1ccc(Cl)cc1
active: S. cerevisiae deletion strains, locus YCL061C, strain MRC1, hits give low values 0.895 | [3] 0.875 | [6] 0.886 | [7] 0.543 | [9] 0.886 | [11] 0.657 | [14] 0.707 | [18] 0.919 | [20] 0.933 | [24] 0.613
inactive: [1] 0.94 | [2] 0.939 | S. cerevisiae deletion strains, locus YDL134C, strain PPH21, hits give low values 0.973 | [4] 0.917 | [5] 0.977 | [8] 0.93 | [10] 0.933 | [12] 0.95 | [13] 0.789 | [15] 0.937 | [16] 0.954 | [17] 0.936 | [19] 0.858 | [21] 0.906 | [22] 0.959 | [23] 0.935 | S. cerevisiae strains, strain wild type, hits give low values 0.917

COc1ccc(Br)c(-c2nnc(-c3ccccc3[N+](=O)[O-])o2)c1
inactive: [1] 0.993 | [2] 1.01 | [3] 0.985 | [4] 0.943 | [5] 0.973 | [6] 1.02 | [7] 0.964 | [8] 1.02 | [9] 0.955 | [10] 0.975 | S. cerevisiae deletion strains, locus YKL190W, strain CNB1, hits give low values 1.01 | [11] 1.07 | [12] 1.02 | [13] 0.953 | [14] 1.06 | [15] 1 | [16] 1.01 | [17] 0.978 | S. cerevisiae deletion strains, locus YNL128W, strain TEP1, hits give low values 1.04 | [18] 1 | [19] 0.985 | [20] 1.01 | [21] 1 | [22] 0.953 | [23] 0.977 | [24] 1.07

CN1CCCC1c1cccnc1 (centres undefined)
inactive: [1] 0.987 | S. cerevisiae deletion strains, locus YAL040C, strain CLN3, hits give low values 0.984 | S. cerevisiae deletion strains, locus YCL061C, strain MRC1 (second series), hits give low values 0.981 | [4] 0.981 | S. cerevisiae deletion strains, locus YDR363W, strain ESC2, hits give low values 1.02 | S. cerevisiae deletion strains, locus YER002W, strain NOP16, hits give low values 0.994 | S. cerevisiae deletion strains, locus YMR307W, strain GAS1, hits give low values 1.03 | [18] 0.986 | S. cerevisiae deletion strains, locus YNL175C, strain NOP13, hits give low values 0.992 | S. cerevisiae deletion strains, locus YNL197C, strain WHI3, hits give low values 0.995 | S. cerevisiae deletion strains, locus YNL224C, strain SQS1, hits give low values 0.991 | [20] 0.98 | S. cerevisiae deletion strains, locus YOR083W, strain WHI5 (second series), hits give low values 0.988 | [22] 1 | [23] 0.984

CCOC(=O)NC(=S)Nc1ccc(C(C)(C)C)cc1NC(=S)NC(=O)OCC
inactive: S. cerevisiae deletion strains, locus YAR019C, strain CDC15, hits give low values 0.986 | S. cerevisiae deletion strains, locus YBL105C, strain PKC1, hits give low values 0.985 | S. cerevisiae deletion strains, locus YBR135W, strain CKS1, hits give low values 0.98 | S. cerevisiae deletion strains, locus YBR136W, strain MEC1, hits give low values 0.979 | S. cerevisiae deletion strains, locus YBR160W, strain CDC28, hits give low values 0.991 | S. cerevisiae deletion strains, locus YDL017W, strain CDC7, hits give low values 0.989 | S. cerevisiae deletion strains, locus YDL028C, strain MPS1, hits give low values 0.979 | [3] 0.982 | S. cerevisiae deletion strains, locus YDL108W, strain KIN28, hits give low values 0.985 | S. cerevisiae deletion strains, locus YDL132W, strain cdc53, hits give low values 0.983 | S. cerevisiae deletion strains, locus YDL214C, strain PRR2, hits give low values 0.94 | S. cerevisiae deletion strains, locus YDR052C, strain DBF4, hits give low values 0.982 | S. cerevisiae deletion strains, locus YDR054C, strain cdc34, hits give low values 0.983 | S. cerevisiae deletion strains, locus YDR226W, strain ADK1, hits give low values 0.988 | S. cerevisiae deletion strains, locus YDR477W, strain SNF1, hits give low values 0.921 | S. cerevisiae deletion strains, locus YER123W, strain YCK3, hits give low values 0.879 | S. cerevisiae deletion strains, locus YER133W, strain GLC7, hits give low values 0.934 | S. cerevisiae deletion strains, locus YFL009W, strain cdc4, hits give low values 0.974 | S. cerevisiae deletion strains, locus YFL029C, strain CAK1, hits give low values 0.985 | S. cerevisiae deletion strains, locus YFR003C, strain YPI1, hits give low values 0.986 | S. cerevisiae deletion strains, locus YFR019W, strain FAB1, hits give low values 0.922 | S. cerevisiae deletion strains, locus YFR028C, strain CDC14, hits give low values 0.986 | S. cerevisiae deletion strains, locus YGR040W, strain KSS1, hits give low values 0.923 | S. cerevisiae deletion strains, locus YGR052W, strain FMP48, hits give low values 1.04 | S. cerevisiae deletion strains, locus YGR092W, strain DBF2, hits give low values 0.572 | [7] 1.08 | S. cerevisiae deletion strains, locus YHR079C, strain IRE1, hits give low values 0.985 | S. cerevisiae deletion strains, locus YHR082C, strain KSP1, hits give low values 1.05 | S. cerevisiae deletion strains, locus YHR205W, strain SCH9, hits give low values 0.985 | S. cerevisiae deletion strains, locus YIL147C, strain SLN1, hits give low values 0.978 | S. cerevisiae deletion strains, locus YJL095W, strain BCK1, hits give low values 0.995 | S. cerevisiae deletion strains, locus YJL128C, strain PBS2, hits give low values 0.944 | S. cerevisiae deletion strains, locus YJL157C, strain FAR1, hits give low values 0.911 | S. cerevisiae deletion strains, locus YJR016C, strain ILV3, hits give low values 0.981 | S. cerevisiae deletion strains, locus YJR066W, strain TOR1 (second series), hits give low values 0.778 | S. cerevisiae deletion strains, locus YJR066W, strain TOR1, hits give low values 1.06 | S. cerevisiae deletion strains, locus YKL048C, strain ELM1, hits give low values 0.928 | S. cerevisiae deletion strains, locus YKL067W, strain YNK1, hits give low values 0.932 | S. cerevisiae deletion strains, locus YKL101W, strain HSL1, hits give low values 0.961 | S. cerevisiae deletion strains, locus YKL193C, strain SDS22, hits give low values 0.987 | S. cerevisiae deletion strains, locus YKL203C, strain TOR2, hits give low values 0.989 | S. cerevisiae deletion strains, locus YLR113W, strain HOG1, hits give low values 1.02 | S. cerevisiae deletion strains, locus YLR133W, strain CKI1, hits give low values 0.948 | S. cerevisiae deletion strains, locus YLR403W, strain SFP1, hits give low values 0.91 | S. cerevisiae deletion strains, locus YML070W, strain DAK1, hits give low values 0.925 | S. cerevisiae deletion strains, locus YMR001C, strain CDC5, hits give low values 0.985 | S. cerevisiae deletion strains, locus YMR205C, strain PFK2 (second series), hits give low values 0.924 | S. cerevisiae deletion strains, locus YMR277W, strain FCP1, hits give low values 0.981 | S. cerevisiae deletion strains, locus YNL006W, strain LST8, hits give low values 0.98 | S. cerevisiae deletion strains, locus YNL020C, strain ARK1, hits give low values 0.928 | S. cerevisiae deletion strains, locus YNL161W, strain CBK1, hits give low values 0.986 | S. cerevisiae deletion strains, locus YNL183C, strain NPR1, hits give low values 1.06 | S. cerevisiae deletion strains, locus YNL207W, strain RIO2, hits give low values 0.981 | S. cerevisiae deletion strains, locus YNL222W, strain SSU72, hits give low values 0.98 | S. cerevisiae deletion strains, locus YNL307C, strain MCK1 (second series), hits give low values 0.926 | S. cerevisiae deletion strains, locus YOL078W, strain AVO1, hits give low values 0.979 | S. cerevisiae deletion strains, locus YOL136C, strain PFK27, hits give low values 0.931 | S. cerevisiae deletion strains, locus YOR061W, strain CKA2, hits give low values 0.712 | S. cerevisiae deletion strains, locus YOR119C, strain RIO1, hits give low values 0.959 | S. cerevisiae deletion strains, locus YOR231W, strain MKK1, hits give low values 0.997 | S. cerevisiae deletion strains, locus YOR329C, strain SCD5, hits give low values 0.983 | S. cerevisiae deletion strains, locus YPL031C, strain PHO85, hits give low values 0.93 | S. cerevisiae deletion strains, locus YPL153C, strain RAD53, hits give low values 0.897 | S. cerevisiae deletion strains, locus YPL204W, strain HRR25, hits give low values 0.924 | S. cerevisiae deletion strains, locus YPL209C, strain IPL1, hits give low values 0.989 | S. cerevisiae deletion strains, locus YPL256C, strain CLN2, hits give low values 1.04 | S. cerevisiae deletion strains, locus YPR025C, strain CCL1, hits give low values 0.986 | S. cerevisiae deletion strains, locus YPR106W, strain ISR1, hits give low values 0.986 | S. cerevisiae deletion strains, locus YPR111W, strain DBF20, hits give low values 0.978 | S. cerevisiae deletion strains, strain NNK1, hits give low values 0.981 | S. cerevisiae deletion strains, strain TSCII, hits give low values 0.985
